SNCA viab count – counter-screen for SNCA expression inhibitors: cell viability | Potency, µM (doses to about 57.1 µM), most hits filed as cytotoxic | actives 0.12% (n = 150,000) | HEK-293-SNCA-luc viability, GF-AFC fluorescence, 24 h; also: nearly all actives have a fitted effect of over 30% in size
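HEK-293-SNCA-luc cells (1500/well) plated 24 h, then exposed 24 h to a dilution series; GF-AFC added 30 min at 37C, fluorescence 405/540 nm; normalised to medium-only and DMSO wells, Hill fit.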
KDM5B inh – inhibitors of human KDM5B histone demethylase | Q9UGL1 | KDM5B demethylase, FDH-coupled NADH fluorescence (FDH is formaldehyde dehydrogenase) | Potency, µM (highest dose often 57.7 µM), actives largely listed as inhibitors | actives 2.6% (n = 220,000); also: nearly all actives have a fitted effect of over 70% in size
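Here, H3K4me3 peptide (12.5 µM in substrate mix) is demethylated by KDM5BΔAP, 200 nM final, after 10 min compound exposure. Formaldehyde product is coupled through FDH (0.25 U/mL in mix) to NADH fluorescence; 30-min ΔRFU feeds dose-response curves.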
SNCA expr inh – SNCA gene expression inhibition; HEK-293 SNCA-luciferase knock-in, luminescence, 24 h; Potency, µM (highest dose often 57.2 µM), most hits filed as inhibitors; actives 0.17% (n = 140,000); AID 1671194; also: nearly all actives have a fitted effect of over 45% in size
IP6K1 inhibitor – inhibitors of human IP6K1; Q92551; IP6K1 kinase, ADP-Glo luminescence, 2 h; stronger effect = lower value; activity change, % (series mostly up to about 58 µM); actives 0.81% (n = 140,000); AID 1645851; in the data active = activity change below about -25%
Target sequence (Q92551 whole entry, looked up): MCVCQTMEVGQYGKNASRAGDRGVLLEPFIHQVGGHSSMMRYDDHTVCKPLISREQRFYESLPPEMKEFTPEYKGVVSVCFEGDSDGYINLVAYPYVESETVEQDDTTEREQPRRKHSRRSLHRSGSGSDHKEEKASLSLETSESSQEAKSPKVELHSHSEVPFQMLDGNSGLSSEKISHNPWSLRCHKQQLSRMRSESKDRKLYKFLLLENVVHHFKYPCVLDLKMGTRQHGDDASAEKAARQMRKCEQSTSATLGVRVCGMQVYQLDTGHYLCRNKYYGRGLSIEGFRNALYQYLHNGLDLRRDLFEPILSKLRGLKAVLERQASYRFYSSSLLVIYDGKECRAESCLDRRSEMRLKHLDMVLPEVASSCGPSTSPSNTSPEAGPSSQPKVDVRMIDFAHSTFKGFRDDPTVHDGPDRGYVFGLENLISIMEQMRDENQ
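ADP-Glo luminescence measures ADP made by human IP6K1 during a 2 h RT reaction with ATP/IP6 (mix at 1.3 mM/130 uM); top library doses 57.5 and 19.1 uM final.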
Hits are given with their value; n = inactive; u = inconclusive; x = not tested or not shown; ! = not confirmed by another sample; [ ] = another dose, or the depositor's remark. This is a sample that favours compounds with a hit; in the whole collection about 3% have one here. Unless noted, calls follow the shape of the dose curve; as a rule, active = well fitted curve in the direction sought with a large enough effect; inconclusive = small, poorly fitted or top-dose-only effect, or another doubt; inactive = no such curve, though single readings can be large; an effect the other way counts as inactive or inconclusive.

SMILES	SNCA viab count	KDM5B inh	SNCA expr inh	IP6K1 inhibitor
CC(C(=O)NCc1nnc2ccc(-c3ccccc3)nn12)c1ccccc1 (stereo unspecified)	n	28.2µM	n	n
COc1ccc(CN2C[C@@H](F)[C@@H](OCc3nc4ccccc4n3C)C2)cn1	n	n	n	n
COc1ccc(CNC(=O)CN(c2ccc(OC)cc2)S(=O)(=O)c2c(C)[nH]c(=O)[nH]c2=O)cc1	n	n	n	n
O=C(Cc1c[nH]c2ncc(-c3ccccc3)cc12)NC1CCOCC1	n	28.2µM	u	n
Cc1ccc(C)c([S+](=O)([O-])c2nnn3c2nc(N2CCC(F)CC2)c2ccccc23)c1	n	79µM	n	n
COc1ccc(-c2cc(N3CCCC(NC(=O)c4ccc(N(C)C)cc4)C3)n[nH]2)cc1 (stereo unspecified)	n	25µM	n	n
N#Cc1cccc(CN2CCc3nc(C(=O)Nc4cccc(C(F)(F)F)c4)oc3CC2)c1	n	35µM	u	n
COc1cccc(-c2cccc(CCOc3cnc4c(ccn4CC(=O)O)c3)c2)c1	n	32µM	n	n
CCC1CN(C(=O)c2ccc3nc(-c4ccccc4)cn3c2)CCN1C(C)C (stereo unspecified)	n	28.2µM	n	n
COc1cccc(C(=O)NC2CCN(c3nccc(Nc4ccccc4Cl)n3)CC2)c1	u	x	u	n
CN(C)C[C@@H]1CN(c2ncccn2)C[C@H]1NC(=O)c1cccn1C	n	28.2µM	n	n
OCc1ccc(CN2C[C@H](O)C[C@H]2c2nc(-c3ccccc3)no2)o1	n	u	n	n
COc1ccc(CN2CCOc3nc(-c4ccc(O)c(F)c4)ncc3C2=O)cc1	n	31.6µM	n	n
CS(=O)(=O)c1ncc(Cl)c(C(=O)N(Cc2ccc(Cl)cc2)Cc2ccco2)n1	2.5µM	u	u	n
Cc1ccc(-c2nc(CNC(=O)C3CCNC3)[nH]c2-c2ccccn2)cc1 (stereo unspecified)	n	n	n	n
COc1ccc(-c2nc(-c3c(C)noc3C)cc3cc(C(C)C)oc23)cn1	n	28µM	n	n
Cc1ccccc1CNC(=O)c1cc2cn(C(C)C)cc2s1	n	18µM	n	n
c1ccc(-c2ccnc3nc(C4CCC4)nn23)cc1	n	28.2µM	n	n
COc1ccc(OC)c(CNC(=O)C2(CCO)CCN(c3ncccn3)C2)c1 (stereo unspecified)	n	u	n	n
COc1cccc(CN2CCC3(CC2)NCCc2c3[nH]c3ccc(OC)cc23)c1	n[12.5 µM]	25.1µM	u	n
Cc1ccc2c(C(=O)N3CCN(C4CCCCC4)CC3)cc(NC(=O)C3CCC3)cc2n1	n	25.1µM	n	n
O=C(NCC1CCCCC1)C1CCCN(c2ccnc3ccnn23)C1 (stereo unspecified)	n	x	n	n
CC1=C[C@@H](CN2CCN(c3ccccn3)CC2)[C@H](C(C)C)C[C@H]1Cc1nnc(-c2ccccc2)o1	u	28µM	n	n
CCCCCCN(CCC(=O)NCCc1ccccc1)C(=O)c1cc(C)oc1C	n	u	n	n
Cc1c(Cl)cccc1NC(=O)c1cc2n(n1)CC(c1ccc(Cl)cc1)OC2 (stereo unspecified)	n	25.1µM	n	n
SMILES	SNCA viab count	KDM5B inh	SNCA expr inh	IP6K1 inhibitor
Cc1cccc(NC(=O)c2cc3n(n2)CC(c2ccc(Cl)cc2)OC3)c1 (stereo unspecified)	n	u	n	n
COc1ccc(F)cc1-c1cccc(C(=O)NCCNC(=O)Nc2ccccc2F)c1	x	x	x	n
O=C(CSc1ccc2ccccc2n1)Nc1ccc2c(c1)OCCCO2	x	n	x	x
Cc1ccc(-c2ccc3nnc(CNC(=O)c4ccccc4)n3n2)cc1C	n	28.2µM	u	n
Cc1ccc(C(=O)Nc2ccc(-c3nc4ccccc4o3)cc2)cc1	x	n	x	x
Cc1cc(C)cc(NC(=O)c2cc3n(n2)CC(c2ccc(Cl)cc2)OC3)c1 (stereo unspecified)	n	25µM	u	n
CNC(=O)c1cc(-c2ccccc2F)nc2c1cnn2C	x	x	x	n
COc1cccc(-c2ccc(CN3CCCC(NC(=O)C4CCCC4)C3)cc2)c1 (stereo unspecified)	x	x	x	n
Cc1ccc(-c2cc(N3CCC(CNC(=O)c4cccc(N(C)C)c4)CC3)n[nH]2)cc1	n	28µM	n	n
Cc1cccc(-c2nc3ccc(C(=O)N4CCOCC4)cc3o2)n1	n	x	n	n
COCCNC(=O)c1cc(C2CC2)nc2onc(C3CCCN3)c12 (stereo unspecified)	n	56µM	n	n
CC(=O)N1CCN(C(=O)c2cn3cc(-c4ccc(C(F)(F)F)cc4)sc3n2)CC1	n	x	n	n
Cc1ncsc1CN1CCCCC1c1nc(CCOc2ccc(F)cc2)no1 (stereo unspecified)	n	u	u	n
O=C(NCCCN1CCN(c2ccc(F)cc2)CC1)C1COc2ccccc2C1 (stereo unspecified)	n	n	n	n
CCCN(C)C(=O)CC1COc2ccc(C(=O)NCCOC)cc2N1C (stereo unspecified)	n	31.6µM	n	n
CN1CCN(c2ccc3ncc(Nc4ccc(OC(F)(F)F)cc4)n3n2)CC1	n	31.6µM	n	n
C[S+](=O)([O-])c1ccc(-c2nc(C(=O)NCCc3ccc(Cl)cc3)n3ccccc23)cc1	n	89µM	n	n
CC(C)Cc1nc2nccc(-c3ccc4c(c3)OCCCO4)n2n1	n	28.2µM	n	n
O=C(c1ccc(Cl)cc1)N1CC2(CCCN2Cc2ccc(C(F)(F)F)cc2)Cc2ccccc21 (stereo unspecified)	n	u	n	n
O=C(NCC1CC1)C1CCN(c2nccc(Nc3ccccc3Cl)n2)CC1	n[12.5 µM]	x	n	n
CSCCNC(=O)c1cc(-c2ccc(Cl)cc2Cl)nc2c1cnn2C	n	x	n	n
Clc1cccc(Nc2cnc3ccc(N4CCOCC4)nn23)c1	n	31.6µM	n	n
CCS(=O)(=O)c1oc(-c2ccc(F)cc2)nc1S(=O)(=O)c1ccccc1	7.94µM	u	u	n
Fc1ccc(CN2CCn3c(nnc3C3CCCNC3)C2)cc1 (stereo unspecified)	u	25µM!	n	n
O=C(O)C[C@@H]1CCN(S(=O)(=O)c2ccc(F)cc2)C[C@@H]1CC1=NCCc2cc(F)ccc21	n	20µM	n	n
SMILES	SNCA viab count	KDM5B inh	SNCA expr inh	IP6K1 inhibitor
CCOc1ccc(S(=O)(=O)Nc2ccc3c(c2)CCCN3S(=O)(=O)c2ccc(C)cc2)cc1	n	n	n	n
Cc1noc(-c2cccs2)c1C(=O)NC(C)CCc1ccccc1 (stereo unspecified)	n	28.2µM	n	n
N#Cc1ccc(NC2CC(c3cc(N4CCC(O)C4)ncn3)C2)nc1 (stereo unspecified)	n	32µM	n	n
Cc1ccc(NC(=O)c2cccc(N(C)C)c2)c(C)c1	x	n	x	x
O=C(NCCc1ccccc1)c1cc2n(n1)CC(c1ccc3c(c1)OCO3)OC2 (stereo unspecified)	n	u	n	n
O=C(NCc1cccc(Cl)c1)C1CCCN1C(=O)c1cccc(-c2ccccn2)c1 (stereo unspecified)	x	x	x	n
Cc1nn(-c2ccccc2)c2c1C(C(C)C)N(C1CCN(C(=O)N(C)C)CC1)C2=O (stereo unspecified)	x	x	x	n
O=C(NC1COC1)c1ccc2c(c1)C1(CCN(CC3CC3)C1)CN2Cc1ccccc1 (stereo unspecified)	n	35.5µM	n	n
COC[C@@H]1CN(c2cnccn2)C[C@H]1C(=O)Nc1cccnc1	n	28µM	n	n
